About 1,300 (0.39%) of roughly 330,000 compounds were called active.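 The calls were made as follows: active = percent inhibition above a cutoff equal to the mean of all tested compounds plus 3 SD (cut at about 15% in these data); inactive = the rest.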 Shown is part of a subset that was picked to be rich in actives.
Biological target: Protein-arginine deiminase type-4 (Homo sapiens) (UniProt Q9UM07)
Experiment: protein arginine deiminase 4 enzyme blockade – biochemical, fluorescence polarization, 1536-well format, primary screen (AID 485272);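 also: 0% = PAD4 with RCA probe and DMSO and 100% = probe without PAD4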
Conditions: recombinant PAD4, RCA probe fluorescence polarization; at 6.36 µM; hits give high values

Protein-arginine deiminase type-4 (Homo sapiens), sequence (Q9UM07 whole entry, looked up): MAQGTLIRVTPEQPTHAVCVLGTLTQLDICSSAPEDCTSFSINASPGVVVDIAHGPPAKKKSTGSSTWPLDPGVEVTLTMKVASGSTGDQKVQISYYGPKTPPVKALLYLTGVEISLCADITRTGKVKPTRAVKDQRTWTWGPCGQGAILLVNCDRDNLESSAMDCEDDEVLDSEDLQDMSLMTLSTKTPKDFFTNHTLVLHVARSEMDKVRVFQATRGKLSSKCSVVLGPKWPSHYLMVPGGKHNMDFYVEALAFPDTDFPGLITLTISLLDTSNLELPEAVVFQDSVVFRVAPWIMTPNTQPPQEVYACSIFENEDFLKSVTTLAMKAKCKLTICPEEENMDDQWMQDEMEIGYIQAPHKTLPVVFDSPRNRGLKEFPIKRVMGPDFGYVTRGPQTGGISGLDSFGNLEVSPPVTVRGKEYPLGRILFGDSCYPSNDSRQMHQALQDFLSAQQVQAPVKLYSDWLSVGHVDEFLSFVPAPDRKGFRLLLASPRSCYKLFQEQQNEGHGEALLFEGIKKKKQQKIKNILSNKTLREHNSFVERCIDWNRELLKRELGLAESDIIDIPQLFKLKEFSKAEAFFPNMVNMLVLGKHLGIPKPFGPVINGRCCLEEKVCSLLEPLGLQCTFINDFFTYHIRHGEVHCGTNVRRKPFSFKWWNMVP

inhibition, inactive:
Cc1ccc(C)c(S(=O)(=O)N2CCCOC2CNC(=O)C(=O)NC2CCCCC2)c1 (centres undefined) -5.07%
CCOc1ccc(C(c2c(C)[nH][nH]c2=O)c2c(C)[nH][nH]c2=O)cc1OCC -2.1%
CCC(C)NC(=O)Cn1nc(C(F)(F)F)c2c1CCC2 (centres undefined) 0.61%
COc1ccc(NC(=O)c2ccccc2[N+](=O)[O-])cc1OC 0.28%
Cc1ccc(N=C2NC(=O)c3cccc([N+](=O)[O-])c32)cc1 -1.46%
Cc1ccc(-c2nn(-c3ccccc3)cc2/C=C/C(=O)Nc2cccc(S(N)(=O)=O)c2)cc1 -9.63%
COc1ccc(S(=O)(=O)N2CCCCCC2)cc1C(=O)OCC(=O)Nc1cc(C)on1 -6.43%
C=CCN1C2CCCC1CC(NC(=S)Nc1cccc(OC)c1)C2 (centres undefined) 3.98%
COc1ccccc1NC(=S)NC(=O)C(C)C -0.01%
O=c1c(F)cn(C2CCCO2)c(=O)n1Cc1ccccc1Cl (centres undefined) -4.61%
O=C(Cn1c2[n+](c3ccc(C(F)(F)F)cc31)CCCCC2)Nc1c(F)cccc1F -5.07%
CCCCNC(=S)NNC(=O)c1cc(C)on1 -2.6%
C#CCOCCOCCOCCNc1nc(N2CCN(C(=O)C([C@@H](C)O)n3cc([C@@H](N)CCCCN)nn3)CC2)nc(N2CCN(C(=O)[C@H](CCCCN)n3cc(CN)nn3)CC2)n1 (some centres undefined) 4.78%
O=C(CN1C(=O)CCS(=O)(=O)c2ccccc21)NCc1ccc(F)cc1 -1.88%
C=CCOc1c(Br)cc(/C=N\n2nnnc2N)cc1OC -3.76%
COc1ccc(/C=C(\NC(=O)c2ccc(OCC(C)C)cc2)C(=O)OCc2ccco2)cc1 1.51%
C=CCN(C(=O)Nc1ccc2c(c1)nc(C)n2C)c1ccccc1 2.79%
O=C(Nc1ccc(S(=O)(=O)N2CCCCCC2)cc1)c1c(F)cccc1F -3.98%
O=C(CN1CCCCCC1)Nc1ccc(Br)cc1[N+](=O)[O-] 0.42%
CCc1ccc2c(c1)C1(NN=C(c3ccccc3)S1)C(=O)N2 (centres undefined) -9.11%
O=C(NCCSCc1ccccc1)c1ccc(Cl)c(S(=O)(=O)N2CCOCC2)c1 1.45%
O=C(NCCc1ccccc1Cl)C1CCC(=O)N(CCCc2ccccc2)C1 (centres undefined) 1.05%
COc1ccc(OC)c(CNC(=O)C2CCCN(c3nc4ccccc4o3)C2)c1 (centres undefined) 0.33%
COC(=O)CCCC1=CC2=CC(=O)C(C)(OC(=O)c3cccs3)C(=O)C2=CN1CC(C)C (centres undefined) -1.01%
COc1ccc(NC(=O)CSc2nc3ccccc3c(=O)n2C)cc1 -0.44%
COc1ccc(C(=O)NCc2ccccc2C)cc1S(=O)(=O)NC1CCCC1 1.48%
Clc1ccc(-c2cc(COc3ccccc3)no2)cc1Cl -0.83%
O=C(CN1CCCCCC1)Nc1ccc(Cl)cc1F -5.26%
CCOc1ccc(C2NC(=S)NC3=C2CCc2ccccc23)cc1 (centres undefined) -0.5%
CC(C)CNC(=S)NC(=O)c1ccc(Cl)cc1 3.77%
CC1(C)N=C(c2ccccn2)C(C)(C)N1O -1.6%
NC(N)=N/N=C/c1ccc(OCc2ccc(Cl)cc2Cl)cc1 -4.09%
CC(C)CNC(=O)C(=O)Nc1ccc(N(C)C)cc1 -0.08%
O=C1CCN(Cc2ccc([N+](=O)[O-])cc2)CCN1[C@H](CO)Cc1ccccc1 -1.9%
CO[C@H]1[C@@H]2C=CO[C@@H](O[C@H]3O[C@@H](CO)[C@H](O)[C@@H](O)[C@@H]3O)[C@@H]2[C@@]2(CO)O[C@@H]12 1.64%
CCCc1c(C)nc2c(Br)cccc2c1Cl 2.17%
O=C1CCCC2=C1C(c1cccs1)n1nc(SCc3ccccc3)nc1N2 (centres undefined) -0.55%
c1ccc2c(c1)OCCOCCOCCO2 0.83%
CC(=O)c1ccc(S(=O)(=O)NCc2nnnn2-c2ccccc2)cc1 7.61%
Cc1c(C(=O)Nc2cccc(Cl)c2)cn2c(nc3ccccc32)c1C#N -8.49%
COc1ccc2cc(C(=O)NCC3CCCO3)[nH]c2c1 (centres undefined) -4.37%
Cc1ccc2[nH]c(C(=O)O)c(NC(=O)c3ccccc3[N+](=O)[O-])c2c1 4.63%
CNC(=S)NNC(=O)c1cccn(Cc2ccccc2)c1=O -2.2%
COc1ccc(-c2nc(CS(=O)CC(=O)NCc3ccccc3)c(C)o2)cc1OC (centres undefined) 6.4%
CCC(CO)Oc1cc(NC(=O)c2cccc3ccccc23)c2ncn(C(C)C)c2c1 (centres undefined) -7.37%
COc1ccc(S(=O)(=O)N2CCOCC2)cc1NC(=O)COc1ccccc1 6.68%
Cc1ccc(F)cc1NC(=O)Cc1nn(C)c(=O)c2ccccc12 -6.33%
COC(=O)c1cc(NC(=O)c2cc(C(C)(C)C)nn2Cc2cccc(C)c2)ccc1N1CCOCC1 2.9%
Cc1ccc(/C=C2\CCn3c2nc2cc(C(=O)O)ccc2c3=O)c(C)c1 -1.1%

inhibition, active:
Cc1nc(Cl)c2oc3ccccc3c2n1 15.3%
CC(C)n1cnc2c(NCc3ccccc3)cc(N[C@@H](CO)Cc3ccccc3)cc21 32.9%
COc1ccccc1C1C(C#N)=C(N)Oc2c1c(-c1ccccc1)nn2-c1ccccc1 (centres undefined) 33.4%
CC(=O)Oc1ccccc1C(=O)Nc1ncc([N+](=O)[O-])s1 21.3%
Cc1cc(O)ccc1-c1cnc2ccccc2n1 28.5%
O=C1Nc2ccccc2C12Nc1ccccc1S2 (centres undefined) 21.3%
Cc1c(-c2nn(C)c(=O)c3ccccc23)oc2ccc(F)cc2c1=O 35.8%
Clc1ccc(C2=CSC3=Nc4cccc5cccc(c45)N23)cc1 15.1%
CCOC(=O)N1CCC(c2cc(=O)n(-c3ccccc3)[nH]2)CC1 55.1%
Oc1c(C=Nc2cccc3nsnc23)ccc2ccccc12 39.1%

— PubChem BioAssay AID485272 (The Scripps Research Institute Molecular Screening Center, 2010)
